# In PubChem BioAssay (NCI):
# Compounds without any hit were thinned out: in the full panel of roughly 83,000, 20% have a hit.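 96-well plates, one dose, 48 hours. Percent growth reported; active if below 10.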 Calls of active or inactive are those of the source.
# System: HL-60(TB) leukemia
# Test: NCI-60 one-dose screen, 48 h (100 = growth as untreated, 0 = no growth, -100 = all killed)
# Settings: 10 µM unless noted
row,Structure (SMILES),growth
1,O=C(/C=C/C12c3ccccc3C(c3ccccc31)C1C(=O)N(c3ccccc3)C(=O)C12)c1ccc(Cl)cc1 (stereo not drawn),10.7% (inactive)
2,O=c1c(CNc2ccc(S(=O)(=O)Nc3ncccn3)cc2)coc2ccccc12,93.2% (inactive)
3,CCOC(=O)c1c(NC(=O)CSc2n[nH]c3nc4ccccc4n23)sc(CC)c1C,97.9% (inactive)
4,O=[N+]([O-])c1ccc(NCSc2ccc(Cl)cc2)cc1,83.2% (inactive)
5,Cc1ccc(N=CNN=C(N)N)cc1,87.9% (inactive)
6,S=C=Nc1ccc(N2CCOCC2)cc1,103% (inactive)
7,COc1ccc(-c2nn(-c3cccc(Cl)c3)cc2C2CC(c3ccccc3)=NN2C(C)=O)cc1 (stereo not drawn),101% (inactive)
8,O=[N+]([O-])c1ccc(-c2cc(-c3ccc(Nc4nc(Nc5ccc(Cl)cc5)nc(Nc5ccc(Cl)cc5)n4)cc3)no2)cc1,-63% (active)
9,Cn1c(N2NC(=O)C(N=Nc3ccc(S(N)(=O)=O)cc3)C2=O)nc(-c2ccco2)c(C#N)c1=O (stereo not drawn),-41.4% (active)
10,O=C(Nc1cccc(N=Cc2c(O)ccc3ccccc23)c1)c1ccccc1,109% (inactive)
11,NC(CSC(c1ccccc1)(c1ccccc1)c1ccc2c(c1)OCO2)C(=O)O (stereo not drawn),-26.2% (active)
12,Cc1nn(-c2ccc(Br)cc2)c2nc3[nH]c(=O)[nH]c(=O)c3nc12,120% (inactive)
13,N#Cc1cccc(NC(=O)c2cc(-c3ccc(F)cc3F)ccc2O)c1,-19.1% (active)
14,Oc1[nH]c2ccc(Cl)cc2c1/C=c1/ccc2c(c1)N=C(c1cccs1)N=2,98.4% (inactive)
15,COc1ccc(-c2nn(-c3ccc(NC(=O)c4cc(C(F)(F)F)cc(C(F)(F)F)c4)cc3)cc2-c2ccncc2)cc1Cl,73.6% (inactive)
16,CCOC(=O)CC(C#N)(CC(=O)OCC)C(=O)OCC,102% (inactive)
17,COc1ccc(OC)c2c1CCC1(C2)NC(=O)NC1=O (stereo not drawn),111% (inactive)
18,CCOC(=O)C1C(=O)C=C(c2cc(OC)c(OC)c(OC)c2)CC1c1sc(N(C)Cc2ccccc2)nc1Cl (stereo not drawn),80.4% (inactive)
19,COc1cc(/C=C/c2cc(/C=C/c3ccc(O)c(OC)c3)n(C(=O)Cc3ccccc3)n2)ccc1O,-9.93% (active)
20,CCOc1ccccc1/C=N/Nc1nc2ccccc2o1,98.6% (inactive)
21,Nc1ccc(C(OC(=O)c2cc3ccccc3c(Cc3c(O)c(C(=O)OC(c4ccc(N)cc4)(c4ccc(N)cc4)c4ccc(N)cc4)cc4ccccc34)c2O)(c2ccc(N)cc2)c2ccc(N)cc2)cc1,4.23% (active)
22,c1cc(OCCN2CCCCC2)ccc1CNc1ccc2nc(CCC3CCCCC3)[nH]c2c1,-31.6% (active)
23,COc1ccc(/C=C/C(c2cc(OC)c(OC)c(OC)c2)n2cncn2)cc1 (stereo not drawn),-17.9% (active)
